Compound activity deposited in PubChem BioAssay by National Center for Advancing Translational Sciences (NCATS).
A selection: hits, their analogues and other compounds. The true share with any hit is near 12%.
Pf growth 96h = Primary qHTS for delayed death inhibitors of the malarial parasite plastid, 96 hour incubation; P. falciparum luciferase reporter growth, 96 h; Potency, µM (doses to about 28.7 µM), for the others: top-dose activity change, negative = inhibition, hits mostly inhibitors; hit rate 6.9% among 320,000; AID 504834, 2011; also: % is scaled to controls: 0 for no effect and ±100 for the full control effect
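Two-generation exposure (96 h) targets delayed-death phenotype. Reporter parasites carrying integrated firefly luciferase, in red cells at 2% hematocrit and 0.05% parasitemia final, kept at 37 C, 5% CO2; luminescence loss indicates inhibition.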
SARS PLpro yeast = qHTS of Yeast-based Assay for SARS-CoV PLP; S. cerevisiae expressing SARS-CoV PLpro, growth rescue; Potency, µM (doses to about 32.9 µM), for the others: top-dose activity, positive = growth rescue, actives largely listed as activators; hit rate 0.19% among 330,000; AID 485353, 2010; calls by dose curve; also: 0% is about no effect; nearly all actives have a fitted effect of over 55% in size
Pf growth 48h = Primary qHTS for delayed death inhibitors of the malarial parasite plastid, 48 hour incubation | P. falciparum luciferase growth in erythrocytes, 48 h | Potency, µM (highest dose often 28.7 µM), without a hit: at the highest dose activity change, negative = inhibition, usual class: inhibitors | hit rate 5.9% among 310,000 | AID 504832, 2011; also: % is scaled to controls: 0 for no effect and ±100 for the full control effect
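Read-out is firefly luciferase luminescence from an integrated reporter in P. falciparum, so falling signal marks reduced parasite growth. Infected erythrocytes were at 2% hematocrit and 0.1% parasitemia (final) in Albumax-supplemented RPMI 1640.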
Sm TGR inh = qHTS Assay for the Inhibitors of Schistosoma Mansoni Peroxiredoxins; Schistosoma mansoni thioredoxin glutathione reductase (TGR), Q962Y6; purified TGR, DTNB reduction, TNB absorbance 405 nm; Potency, µM (titrated, usually from 114 µM), without a hit: top-dose activity change, negative = inhibition, most hits filed as inhibitors; hit rate 3% among 360,000; also: % is scaled to controls: 0 for no effect and ±100 for the full control effect; nearly all actives have a fitted effect of over 60% in size
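Kinetic colorimetric format: TGR-catalysed, NADPH-driven DTNB reduction monitored via TNB absorbance. Enzyme dispensed at 20 nM; compound exposure 15 min at room temperature before reaction start.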
Active calls of the source: *; [ ] = another dose, or the depositor's remark. Unless noted, calls follow the shape of the dose curve; as a rule, active = well fitted curve in the direction sought with a large enough effect; inconclusive = small, poorly fitted or top-dose-only effect, or another doubt; inactive = no such curve, though single readings can be large; an effect the other way counts as inactive or inconclusive. Potency is read from the fitted curve at half-maximal effect.

Results for O=C(Nc1ccccc1)c1cc(S(=O)(=O)N2CCCCC2)ccc1N1CCOCC1 ?
Pf growth 96h: inconclusive; SARS PLpro yeast: 3%; Pf growth 48h: inconclusive; Sm TGR inh: -35%

How did COCCn1c(C)cc(O)c(C(c2ccc(F)cc2)N2CCC(C)CC2)c1=O (stereo not drawn) do in these assays?
Sm TGR inh: 10µM*

What do the screens show for `O=C1NC(Cc2c[nH]c3ccccc23)C(=O)N1Cc1ccccc1` (stereo not drawn)?
Pf growth 96h: 23%; SARS PLpro yeast: 0%; Pf growth 48h: 10%; Sm TGR inh: -15%

How did O=C(Nc1cccc2ccccc12)c1ccccc1 do in these assays?
Pf growth 96h: 94%; SARS PLpro yeast: -1%; Pf growth 48h: 96%; Sm TGR inh: 7%

Results for COc1cccc(CNC(=O)C2CSC3(C)CCC(=O)N23)c1 (stereo not drawn) ?
Pf growth 96h: 5%; SARS PLpro yeast: -2%; Pf growth 48h: inconclusive; Sm TGR inh: -4%

What do the screens show for `O=S(=O)(Nc1ccc2c(c1)nc1n2CCN(Cc2ccccc2)C1)c1ccc(Cl)cc1`?
Pf growth 96h: 38%; SARS PLpro yeast: 1%; Pf growth 48h: 9.3µM*; Sm TGR inh: -30%

Results for CCCCCn1c(-c2ccco2)nc2nc3ccccc3nc21 ?
Pf growth 96h: inconclusive; SARS PLpro yeast: -18%; Pf growth 48h: inconclusive; Sm TGR inh: inconclusive

What do the screens show for `N#CC/C(N)=N/Nc1nc2ccccc2nc1Cc1ccccc1`?
Pf growth 96h: inconclusive; SARS PLpro yeast: 0%; Pf growth 48h: 4.7µM*; Sm TGR inh: 5%

Results for COc1ccc(S(=O)(=O)N(C)C[C@H]2Oc3ccc(NC(=O)Nc4ccc5c(c4)OCO5)cc3C(=O)N([C@H](C)CO)C[C@@H]2C)cc1 ?
SARS PLpro yeast: 6%

What do the screens show for `CC(=O)OCC1=C(C(=O)O)N2C(=O)C(NC(=O)Cn3nc(C(F)F)c(Cl)c3C)C2SC1` (stereo not drawn)?
Pf growth 96h: 24%; SARS PLpro yeast: -3%; Pf growth 48h: -16%; Sm TGR inh: 22µM*

What do the screens show for `O=C(CCn1nnc2ccccc21)Nc1nnc(COc2ccc(F)cc2)s1`?
Pf growth 96h: 9.3µM*; SARS PLpro yeast: 8%; Pf growth 48h: -4%; Sm TGR inh: 5%

What do the screens show for `COc1ccc(/C=C(/NC(=O)c2ccco2)C(=O)N2CCCCCC2)cc1OC`?
Pf growth 96h: 12µM*; SARS PLpro yeast: -1%; Pf growth 48h: 3%; Sm TGR inh: 0%

How did CN(CC(=O)Nc1ccc(F)cc1)C(=O)c1cc(-c2ccco2)nc2ccccc12 do in these assays?
Pf growth 96h: inconclusive; SARS PLpro yeast: -3%; Pf growth 48h: inconclusive; Sm TGR inh: 11µM*

What do the screens show for `COc1cccc(CC2(CO)CCCN(Cc3ccc(C)s3)C2)c1` (stereo not drawn)?
Pf growth 96h: inconclusive; SARS PLpro yeast: -1%; Pf growth 48h: inconclusive; Sm TGR inh: 11%

What do the screens show for `O=c1cc2c(nn1Cc1c(Cl)cccc1Cl)-c1ccccc1CC2`?
Pf growth 96h: 5.2µM*; SARS PLpro yeast: -11%; Sm TGR inh: -13%

What do the screens show for `O=C(CSc1ccccc1)N1CCN(C(=O)c2ccco2)CC1`?
Pf growth 96h: -20%; SARS PLpro yeast: 0%; Pf growth 48h: -1%; Sm TGR inh: inconclusive

What do the screens show for `Cc1cc(C)c(NC(=O)Cn2c(=O)n(CCC(=O)NCc3ccc4c(c3)OCO4)c(=O)c3ccccc32)c(C)c1`?
Sm TGR inh: 1%

What do the screens show for `Cc1cccc(CSc2nc3sc(C)c(C)c3c(=O)n2Cc2ccco2)c1`?
SARS PLpro yeast: 7%; Pf growth 48h: 15µM*; Sm TGR inh: -22%

What do the screens show for `CCN1CCCC(Sc2nc3c([nH]2)c(=S)n(C)c(=O)n3C)C1` (stereo not drawn)?
Pf growth 96h: inconclusive; SARS PLpro yeast: -2%; Pf growth 48h: -14%; Sm TGR inh: 40µM*

How did Cc1ccc(C)c(NC(=O)CSc2nnc(NC(=O)Nc3ccccc3)s2)c1 do in these assays?
Sm TGR inh: 6%

Results for Cc1ccc(/C=C2/C(=O)N(c3ccccc3)C(=S)N2C)o1 ?
Pf growth 96h: -8%; SARS PLpro yeast: 5%; Pf growth 48h: 17%; Sm TGR inh: 22µM*

What do the screens show for `O=C(CSc1nccc(=O)[nH]1)NC1CCCCCC1`?
SARS PLpro yeast: 9%

How did CCCCn1c(=O)[nH]c(=O)c2c1nc(-c1ccc(-c3ccc(F)cc3)o1)n2C do in these assays?
Pf growth 96h: 26%; SARS PLpro yeast: -1%; Pf growth 48h: -2%; Sm TGR inh: inconclusive

Results for O=C(O)c1ccccc1Nc1cc(Cl)c2nonc2c1[N+](=O)[O-] ?
Pf growth 96h: 3%; SARS PLpro yeast: 7%; Pf growth 48h: 15%; Sm TGR inh: 0.45µM*

Results for Cn1cc(CCC(=O)NCCCc2ccccc2)c2ccccc21 ?
Pf growth 96h: 31%; SARS PLpro yeast: -1%; Pf growth 48h: 56%; Sm TGR inh: 1%

What do the screens show for `CCN(Cc1nc(-c2ccc(C)cc2)no1)C(=O)c1ccco1`?
Pf growth 96h: -1%; SARS PLpro yeast: -5%; Pf growth 48h: 10%; Sm TGR inh: 2%

What do the screens show for `NCc1oc(-c2ccccc2)cc1C(=O)O`?
Pf growth 96h: 10%; SARS PLpro yeast: -2%; Pf growth 48h: 13%; Sm TGR inh: 45µM*

What do the screens show for `Cc1c(N=NC2=C(O)CCCC2=O)c(=O)n(-c2ccccc2)n1C`?
Pf growth 96h: 38%[5.75 µM]; SARS PLpro yeast: 1%; Pf growth 48h: -23%; Sm TGR inh: 18µM*

How did Cc1ccc(S(=O)(=O)N2CCCC(C(=O)N(Cc3cccs3)C3CC3)C2)cc1 (stereo not drawn) do in these assays?
Pf growth 96h: 13µM*; SARS PLpro yeast: -11%; Pf growth 48h: 5.2µM*; Sm TGR inh: inconclusive

Results for CCOc1cccc2sc(N(Cc3cccnc3)C(=O)c3ccco3)nc12 ?
Sm TGR inh: 6%

Results for Cc1cc(N2CCOCC2)nc2ccc(NC(=O)CCC(=O)N3CCN(c4ccccc4)CC3)cc12 ?
Pf growth 96h: inconclusive; SARS PLpro yeast: 0%; Pf growth 48h: -28%; Sm TGR inh: -11%

What do the screens show for `CC(CSc1nnnn1-c1ccccc1)Cn1c(N2CCN(C)CC2)nc2c1c(=O)[nH]c(=O)n2C` (stereo not drawn)?
Pf growth 96h: inconclusive; SARS PLpro yeast: -1%; Pf growth 48h: inconclusive; Sm TGR inh: 7%

What do the screens show for `O=C(/C=C\c1ccco1)Nc1cc([N+](=O)[O-])ccc1F`?
Pf growth 96h: 32%; SARS PLpro yeast: -23%; Pf growth 48h: 50%; Sm TGR inh: inconclusive
